Activity calls are given as the source filed them. The call rests on the fitted dose curve; in most records, active means well fitted curve in the direction sought with a large enough effect; inconclusive means small, poorly fitted or top-dose-only effect, or another doubt; inactive means no such curve, though single readings can be large or run the other way.
experiment: qHTS for compounds that reverse cellular toxicity of Amyloid beta (A-beta) peptide in yeast: LOPAC Validation Assay (AID 720559); settings: yeast expressing A-beta; series mostly up to 46.1 µM; growth rescue, positive = activation: at the top concentration;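 further: plate controls were DMSO for no effect and equimolar ferric chloride plus clioquinol rescue for full effect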
How it was run: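 OD600 growth readout after 48 hr at 30 C; A-beta-toxic yeast plus pinned compounds in medium. Normalization: DMSO = negative, equimolar FeCl3 + clioquinol = positive.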

SMILES	growth rescue, positive = activation
C=CCN1CC[C@]23CCCCC2[C@H]1Cc1ccc(O)cc13 (stereo partly drawn)	-6.14% (inactive)
Clc1cnc(Oc2ccc(Oc3ncc(Cl)cc3Cl)cc2)c(Cl)c1	-3.21% (inactive)
COc1ccc2c(c[n+](C)c3c4cc5c(cc4ccc23)OCO5)c1OC	-7.82% (inactive)
C[C@]12CCC3C(CC[C@H]4C[C@H](O)CC[C@]34C)C1CC[C@@H]2C(=O)CO (stereo partly drawn)	-14.5% (inactive)
CC1=NN=C(c2ccc(N)cc2)c2cc3c(cc2C1)OCO3	-4.05% (inactive)
Oc1ccc2c3c1O[C@H]1c4[nH]c5c(c4C[C@@]4(O)[C@@H](C2)N(CC2CC2)CC[C@]314)C[C@@]1(O)[C@H]2Cc3ccc(O)c4c3[C@@]1(CCN2CC1CC1)[C@H]5O4	-4.02% (inactive)
CCCCc1ccc(C(=O)O)nc1	1.53% (inactive)
C[C@@H](N)Cc1cnc[nH]1	-4.34% (inactive)
c1ccc(CCCN2CCN(CCOC(c3ccccc3)c3ccccc3)CC2)cc1	3.83% (inactive)
NC(=NCCC[C@H](N)C(=O)O)N[N+](=O)[O-]	-7.47% (inactive)
COC(=O)[C@@H](N)CCCN=C(N)N[N+](=O)[O-]	-3.34% (inactive)
S=C(NC1CCCCC1)N1CCC(c2cnc[nH]2)CC1	-1.73% (inactive)
CC(Cc1ccc(O)cc1)NCC(O)c1cc(O)cc(O)c1 (stereo not drawn)	-1.25% (inactive)
